Experimental data from ChEMBL document CHEMBL1961873, “Compounds: GSK PKIS; Assays: Nanosyn kinase panel” (2012).

Columns and labels:
[1] = target: Serine/threonine-protein kinase 26 (Homo sapiens) (UniProt Q9P289); details: at 1 µM;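 note: mean inhibition of MST4 kinase activity, reported from the GSK PKIS inhibitor-set screening panel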
[2] = target: Serine/threonine-protein kinase PAK 1 (Homo sapiens) (UniProt Q13153); details: at 0.1 µM
[3] = target: Serine/threonine-protein kinase PAK 1 (Homo sapiens) (UniProt Q13153); details: at 1 µM
[4] = target: Serine/threonine-protein kinase PAK 2 (Homo sapiens) (UniProt Q13177); details: at 0.1 µM
Sequence of Serine/threonine-protein kinase PAK 2 (Homo sapiens) (Q13177 whole entry): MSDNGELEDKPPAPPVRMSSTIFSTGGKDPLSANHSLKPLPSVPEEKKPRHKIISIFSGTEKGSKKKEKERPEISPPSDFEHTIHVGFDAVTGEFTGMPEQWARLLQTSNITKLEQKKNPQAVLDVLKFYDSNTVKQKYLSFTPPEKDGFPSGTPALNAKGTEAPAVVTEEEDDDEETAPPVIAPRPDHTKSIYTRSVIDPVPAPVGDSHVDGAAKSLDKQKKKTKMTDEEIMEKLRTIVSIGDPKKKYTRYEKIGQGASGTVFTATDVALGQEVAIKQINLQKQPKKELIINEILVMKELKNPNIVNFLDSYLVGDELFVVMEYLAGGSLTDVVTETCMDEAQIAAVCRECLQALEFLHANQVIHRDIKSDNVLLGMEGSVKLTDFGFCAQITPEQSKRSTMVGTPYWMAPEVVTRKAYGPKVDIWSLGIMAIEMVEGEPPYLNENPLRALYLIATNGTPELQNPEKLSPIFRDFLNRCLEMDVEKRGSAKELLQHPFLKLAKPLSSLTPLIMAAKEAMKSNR

[5] = target: Serine/threonine-protein kinase PAK 2 (Homo sapiens) (UniProt Q13177); details: at 1 µM
[6] = target: Serine/threonine-protein kinase PAK 3 (Homo sapiens) (UniProt O75914); details: at 0.1 µM
Sequence of Serine/threonine-protein kinase PAK 3 (Homo sapiens) (O75914 whole entry, looked up): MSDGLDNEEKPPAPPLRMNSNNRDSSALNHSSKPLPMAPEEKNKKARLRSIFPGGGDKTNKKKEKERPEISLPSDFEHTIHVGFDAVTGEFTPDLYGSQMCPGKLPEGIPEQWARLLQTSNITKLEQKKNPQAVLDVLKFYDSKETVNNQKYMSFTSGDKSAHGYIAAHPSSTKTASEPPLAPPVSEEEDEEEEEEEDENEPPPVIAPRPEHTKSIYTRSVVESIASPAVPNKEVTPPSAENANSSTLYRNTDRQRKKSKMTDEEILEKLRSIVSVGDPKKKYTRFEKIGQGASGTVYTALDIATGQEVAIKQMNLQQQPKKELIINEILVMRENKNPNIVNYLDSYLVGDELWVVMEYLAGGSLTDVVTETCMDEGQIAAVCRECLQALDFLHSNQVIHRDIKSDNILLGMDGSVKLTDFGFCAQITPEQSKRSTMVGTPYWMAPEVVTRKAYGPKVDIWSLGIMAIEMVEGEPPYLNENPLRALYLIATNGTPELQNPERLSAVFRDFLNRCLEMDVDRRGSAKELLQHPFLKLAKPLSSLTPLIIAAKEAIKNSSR

[7] = target: Serine/threonine-protein kinase PAK 3 (Homo sapiens) (UniProt O75914); details: at 1 µM
[8] = target: Serine/threonine-protein kinase PAK 5 (Homo sapiens) (UniProt Q9P286); details: at 0.1 µM
Sequence of Serine/threonine-protein kinase PAK 5 (Homo sapiens) (Q9P286 whole entry, looked up): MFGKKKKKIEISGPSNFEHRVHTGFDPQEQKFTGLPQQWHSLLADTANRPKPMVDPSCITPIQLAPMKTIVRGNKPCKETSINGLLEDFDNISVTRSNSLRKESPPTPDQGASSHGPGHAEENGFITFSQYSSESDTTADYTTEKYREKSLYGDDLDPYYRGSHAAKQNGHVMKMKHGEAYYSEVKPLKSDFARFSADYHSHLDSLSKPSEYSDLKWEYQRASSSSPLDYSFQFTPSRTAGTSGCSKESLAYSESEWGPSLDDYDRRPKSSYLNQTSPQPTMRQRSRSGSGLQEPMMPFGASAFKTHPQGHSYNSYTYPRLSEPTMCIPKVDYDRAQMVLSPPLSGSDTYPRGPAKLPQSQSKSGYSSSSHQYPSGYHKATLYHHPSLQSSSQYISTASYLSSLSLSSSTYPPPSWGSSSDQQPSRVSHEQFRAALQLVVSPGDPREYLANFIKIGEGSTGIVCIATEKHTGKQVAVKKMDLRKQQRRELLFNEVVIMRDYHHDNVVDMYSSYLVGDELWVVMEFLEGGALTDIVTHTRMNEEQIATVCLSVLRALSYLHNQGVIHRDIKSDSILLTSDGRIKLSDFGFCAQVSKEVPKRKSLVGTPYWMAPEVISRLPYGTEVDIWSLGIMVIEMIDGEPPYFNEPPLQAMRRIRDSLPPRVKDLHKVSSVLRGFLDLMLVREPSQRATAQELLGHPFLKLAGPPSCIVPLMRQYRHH

[9] = target: Serine/threonine-protein kinase PAK 5 (Homo sapiens) (UniProt Q9P286); details: at 1 µM
[10] = target: Serine/threonine-protein kinase PAK 6 (Homo sapiens) (UniProt Q9NQU5); details: at 0.1 µM;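 note: mean PAK6 inhibition reported from the GSK PKIS screen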
Sequence of Serine/threonine-protein kinase PAK 6 (Homo sapiens) (Q9NQU5 whole entry, looked up): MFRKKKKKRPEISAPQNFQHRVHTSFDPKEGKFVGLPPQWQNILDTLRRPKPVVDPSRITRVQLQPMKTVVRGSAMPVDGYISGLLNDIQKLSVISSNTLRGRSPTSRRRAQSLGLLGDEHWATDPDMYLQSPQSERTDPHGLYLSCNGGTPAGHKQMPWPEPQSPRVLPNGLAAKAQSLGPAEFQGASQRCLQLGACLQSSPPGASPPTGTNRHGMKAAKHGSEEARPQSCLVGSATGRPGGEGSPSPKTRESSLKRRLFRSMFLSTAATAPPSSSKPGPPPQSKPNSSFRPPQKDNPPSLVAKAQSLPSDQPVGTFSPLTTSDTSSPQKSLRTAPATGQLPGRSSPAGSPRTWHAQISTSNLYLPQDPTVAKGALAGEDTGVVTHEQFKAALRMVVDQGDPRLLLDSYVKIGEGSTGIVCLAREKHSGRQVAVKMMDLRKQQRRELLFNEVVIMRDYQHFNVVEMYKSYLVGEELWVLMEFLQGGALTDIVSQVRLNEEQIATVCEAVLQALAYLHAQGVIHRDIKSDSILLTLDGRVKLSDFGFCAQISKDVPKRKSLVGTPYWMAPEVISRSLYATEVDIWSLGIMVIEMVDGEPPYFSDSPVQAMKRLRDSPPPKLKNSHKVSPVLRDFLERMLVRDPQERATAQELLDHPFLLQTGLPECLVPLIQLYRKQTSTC

Sequence of Serine/threonine-protein kinase 26 (Homo sapiens) (Q9P289 2-416 limits assumed): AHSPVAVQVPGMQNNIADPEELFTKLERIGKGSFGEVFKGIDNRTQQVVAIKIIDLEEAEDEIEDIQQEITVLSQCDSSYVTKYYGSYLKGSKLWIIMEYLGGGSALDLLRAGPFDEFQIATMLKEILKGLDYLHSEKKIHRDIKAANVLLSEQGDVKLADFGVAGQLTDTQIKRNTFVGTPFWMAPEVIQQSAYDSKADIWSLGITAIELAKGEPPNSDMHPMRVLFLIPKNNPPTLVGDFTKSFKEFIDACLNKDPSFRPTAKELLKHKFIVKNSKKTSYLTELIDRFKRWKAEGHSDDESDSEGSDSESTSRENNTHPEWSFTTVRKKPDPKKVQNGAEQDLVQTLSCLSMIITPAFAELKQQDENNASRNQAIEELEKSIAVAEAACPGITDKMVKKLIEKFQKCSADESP
Sequence of Serine/threonine-protein kinase PAK 1 (Homo sapiens) (Q13153 whole entry): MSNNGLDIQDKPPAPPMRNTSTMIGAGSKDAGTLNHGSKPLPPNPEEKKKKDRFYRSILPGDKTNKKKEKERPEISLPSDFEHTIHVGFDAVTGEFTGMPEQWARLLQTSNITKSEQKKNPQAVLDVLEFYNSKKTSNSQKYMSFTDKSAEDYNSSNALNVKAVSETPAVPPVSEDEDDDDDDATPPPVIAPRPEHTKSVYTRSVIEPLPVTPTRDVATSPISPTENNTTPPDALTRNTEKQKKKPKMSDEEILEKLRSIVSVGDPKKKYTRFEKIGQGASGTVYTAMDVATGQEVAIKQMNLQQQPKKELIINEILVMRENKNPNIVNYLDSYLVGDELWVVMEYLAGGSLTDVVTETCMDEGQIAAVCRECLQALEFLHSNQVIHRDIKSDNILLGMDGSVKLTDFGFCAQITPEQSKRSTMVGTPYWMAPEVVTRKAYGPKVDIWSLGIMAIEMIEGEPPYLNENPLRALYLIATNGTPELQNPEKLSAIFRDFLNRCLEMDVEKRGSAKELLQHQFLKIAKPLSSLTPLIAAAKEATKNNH

SMILES | inhibition [1] | inhibition [2] | inhibition [3] | inhibition [4] | inhibition [5] | inhibition [6] | inhibition [7] | inhibition [8] | inhibition [9] | inhibition [10]
CC(C)(CO)CNC(=O)c1ccc2c(c1)/C(=N/Nc1ccc(S(N)(=O)=O)cc1)C(=O)N2 | 7.27% | 3.17% | 3.48% | -1.4% | -0.42% | -1.02% | 0.96% | -0.42% | 0.12% | 2.03%
O=C(Nc1n[nH]c2cc(-c3ccc(F)cc3)ccc12)C1CC1 | -1.27% | 5.64% | 5.57% | 1.33% | 0.78% | 3.25% | 3.1% | 4.4% | -1.87% | 2.33%
CCn1c(-c2nonc2N)nc2ccccc21 | -1.31% | 5% | 6.81% | 3.34% | 2.08% | 1.86% | 4.13% | 5.02% | 8.78% | 0.13%
CN1CCC(n2cnc(-c3ccc(F)cc3)c2-c2ccnc(N)n2)CC1 | 1.62% | -0.17% | 3.27% | 0.07% | -0.19% | 0.98% | 1.43% | -5.17% | 3.69% | -8.92%
CCn1c(-c2nonc2N)nc2cnc(Oc3cccc(NC(=O)c4ccc(N(C)C)cc4)c3)cc21 | 0.84% | 3.97% | 6.82% | 0.04% | 0.22% | 1.76% | 2.25% | 2.13% | -2.93% | 2.57%
FC(F)(F)c1cccc(-c2nn3ncccc3c2-c2ccnc(Nc3ccc4c(c3)OCCO4)n2)c1 | 0.56% | 3.7% | 3.72% | 1.01% | 1.43% | 1.69% | 2.03% | -5.89% | -2.25% | -3.42%
Fc1ccc(-c2nn3ccccc3c2-c2ccncc2)cc1 | 2.42% | 3.29% | 1.62% | -0.13% | -0.1% | 1.29% | 1.75% | -0.38% | -4.35% | 4.75%
NC(=O)c1sc(-n2cnc3ccc(C(F)(F)F)cc32)cc1OCc1ccccc1Br | 0.41% | 5.7% | 7.84% | 0.77% | 1.46% | 3.71% | 3.48% | 1.98% | 3.21% | -5.11%
COC(=O)Nc1nc2ccc(S(=O)(=O)c3ccc(NC(=O)Nc4cc(C(F)(F)F)ccc4F)cc3)cc2[nH]1 | -2.57% | 5.36% | 4.48% | 2.17% | 1.9% | 2.62% | 3.11% | -4.37% | -3.51% | -3.27%
Cc1cccc(Nc2ncc(-c3ccccc3)o2)c1 | 1.87% | -2.05% | 3.35% | 0.94% | 2.06% | 2.83% | 5.76% | 1.42% | 10.2% | -4.69%
CCCN1CCC(c2ccc(Nc3nc(Nc4cc(F)ccc4C(N)=O)c4cc[nH]c4n3)c(OC)c2)CC1 | 0.06% | 5.31% | 3.04% | 1.19% | 2.08% | 4.32% | 5.21% | 1.36% | 22.6% | -9.18%
COc1cc(N2CCN(C(C)C)CC2)ccc1Nc1nc(Nc2ccc(F)cc2C(N)=O)c2cc[nH]c2n1 | 2.73% | 3.63% | 7.46% | 0.48% | 2.24% | 2.9% | 6.18% | 8.18% | 27.4% | -5.81%
COC(=O)c1sc(-n2cnc3cc(OC)c(OC)cc32)cc1OCc1ccccc1C(F)(F)F | 0.54% | 7.38% | 9.12% | 1.91% | 1.84% | 3.84% | 4.18% | -1.22% | -4.74% | -7.92%
CCn1c(-c2nonc2N)nc2c(C#CC(C)(C)O)ncc(OC3CCNCC3)c21 | 4.19% | 2.8% | 8.91% | 1.98% | 13.5% | 2.99% | 8.39% | 34.6% | 80.1% | 14.6%
c1ccc(-c2nc3n(c2-c2ccc4c(c2)OCO4)CCC3)nc1 | -1.91% | 3.44% | 6.33% | -0.09% | -0.63% | 1.57% | 2.08% | 3.16% | -0.63% | 4.69%
COc1ccc(-c2nn3ncccc3c2-c2ccnc(Nc3ccc4c(c3)OCCO4)n2)cc1 | 0.26% | 3.86% | -2.26% | -0.29% | 0.11% | 1.09% | 1.51% | -2.13% | -5% | 1.12%
CN1CCC(n2cnc(-c3ccc(F)cc3)c2-c2ccnc(Nc3ccccc3)n2)CC1 | 5.17% | 1.24% | 4.02% | 0.86% | -0.38% | 2.18% | 2.38% | -3.93% | 4.44% | -9.85%

SMILES | inhibition [1] | inhibition [2] | inhibition [3] | inhibition [4] | inhibition [5] | inhibition [6] | inhibition [7] | inhibition [8] | inhibition [9] | inhibition [10]
[O-][S+]1CCN(Cc2ccc(-c3ccc4ncnc(Nc5ccc(OCc6cccc(F)c6)c(Cl)c5)c4c3)o2)CC1 | 2.07% | 8.29% | 11.2% | 2.04% | 2.89% | 6.22% | 5.6% | 3.4% | 2.31% | -2.88%
CCCN(CCS(C)(=O)=O)Cc1ccc(-c2ccc3ncnc(Nc4ccc(OCc5cccc(F)c5)c(Cl)c4)c3c2)o1 | 2.97% | 5.02% | 3.91% | 0.72% | 0.92% | 1.58% | 2.05% | 3.25% | 9.68% | -9.75%
Clc1ccc(-c2nn3ncccc3c2-c2ccnc(Nc3ccccc3)n2)cc1 | 2.44% | 2.29% | -0.81% | 1.12% | -0.15% | 0.58% | 0.87% | 7.85% | -0.84% | 7.89%
Fc1ccc(-c2cc(-c3c[nH]nc3-c3ccccn3)ccn2)cc1 | 1.02% | 6.01% | 5.42% | 1.23% | 1.38% | 4.08% | 5.11% | 6.2% | 2.37% | -1.74%
CCN(CC)S(=O)(=O)c1ccc(OC)c(Nc2ncc(-c3ccccc3)o2)c1 | 2.13% | -1.78% | 3.9% | -0.97% | 0.12% | 0.22% | 1.76% | 8.61% | -0.8% | 5.19%
CS(=O)(=O)CCNCc1ccc(-c2ccc3ncnc(Nc4ccc(OCc5ccccc5)c(C(F)(F)F)c4)c3c2)o1 | -2.67% | 4.26% | 8.46% | 1.24% | 1.28% | 4.99% | 4.14% | 1.91% | 3.73% | -5.25%
COc1ccc(CNC(=O)c2ccc(-c3cc(-c4nnc(C)o4)ccc3C)cc2)cc1 | 4.31% | 5.02% | 5.86% | 0.61% | 0.95% | 1.81% | 3.19% | 8.37% | 8.19% | 5.26%
COc1cc2ncn(-c3cc(OCc4ccccc4C(F)(F)F)c(C(=O)N(C)C)s3)c2cc1OC | 3.36% | -0.17% | -2.04% | -1.09% | -0.86% | -0.48% | -0.61% | -6.21% | 0.3% | -7.29%
Nc1nc(-c2cccc(Cl)c2)c(-c2ccc3ncccc3n2)s1 | -1.1% | 6.12% | 6.28% | 2.17% | 1.78% | 3.01% | 6.05% | 1.62% | -3.64% | 3.19%
COC(=O)Nc1nc2ccc(Oc3ccc(NC(=O)Nc4cccc(Cl)c4)cc3)cc2[nH]1 | 1.03% | 5.21% | 1.37% | -0.81% | 0.02% | 1.03% | 2.18% | 2.63% | 3.67% | -3.19%
CNC(=O)c1cc(-c2ccc(F)cc2)cc(-c2ccc(S(=O)(=O)N3CCCC3)cc2)c1N | -1.61% | 3.68% | 9.51% | 1.46% | 0.63% | 3.43% | 5.29% | 2.26% | 3.67% | -9.04%
Cc1ccc2c(-c3ccnc(Nc4ccccc4)n3)c(-c3ccc(F)cc3)nn2n1 | 0% | 3.46% | 6.67% | 2.41% | 1.9% | 3.55% | 4.22% | 8.15% | 2.93% | 1.48%
c1ccc(COc2ccc(Nc3ncnc4ccc(-c5ccco5)cc34)cc2)cc1 | 1.35% | 5.7% | 3.88% | -0.79% | -0.42% | 0.44% | 1.49% | -1.27% | -4.07% | 3.06%
COc1ccc(-c2cc(-c3c[nH]nc3-c3ccccn3)ccn2)cc1 | -0.46% | 0.78% | 3.96% | 2.66% | 1.63% | 5.46% | 5.49% | 3.54% | 1.94% | 6.89%
O=S(=O)(CCNCc1ccc(-c2ccc3ncnc(Nc4ccc(OCc5cccc(F)c5)c(Cl)c4)c3c2)o1)c1ccccc1 | -0.49% | 10% | 7.19% | 2.7% | 3.71% | 6.62% | 5.75% | 4.32% | 5.17% | 0.2%
Cc1ccc(O)cc1Nc1ccnc2cc(-c3ccccn3)ccc12 | -0.53% | 7.92% | 8.64% | 3.37% | 2.71% | 4.92% | 5% | 3.23% | 0.07% | 4.84%
CCOc1ccc2c(-c3ccnc(Nc4cccc(C(F)(F)F)c4)n3)cnn2n1 | 0.13% | 4.57% | 3.75% | -0.07% | -0.6% | 3.17% | 2.39% | 0.65% | -0.74% | -3.86%
